Assay outcomes: PubChem BioAssay, several laboratories
NOD2 RIPK2 PPI – blocks binding of human NOD2 to RIPK2. O43353. CHO BLA complementation NOD2-RIPK2, CCF4 ratio. inhibition, % at 4.98 µM. 360,000 compounds, 0.38% hits. AID 624267; in the data active means inhibition above about 21%;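 further: 0% = vehicle only and 100% = reference blocker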
TLR4-MyD88 BLA – blocks binding of human TLR4 to MyD88. 200,000 compounds, 0.18% hits. HeLa CL3-4 TLR4/MyD88 BLA complementation, FRET ratio. O00206+Q99836. inhibition, % at 8.4 µM; in the data active means inhibition above about 25%;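 further: 0% = vehicle and 100% = reference inhibitor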
Exocytosis inh – blocks lytic granule exocytosis; inhibition, % at 10 µM; TALL-104 LAMP-1 surface exposure, flow cytometry; cells stimulated with thapsigargin and PMA; 360,000 compounds, 0.66% hits;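 active means inhibition above about 55%, limit read from the data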
TLR9-MyD88 block – inhibitors of human TLR9-MyD88 binding | inhibition, % at 4.98 µM | Q9NR96+Q99836 | 340,000 compounds, 0.21% hits | CHO BLA complementation TLR9-MyD88, CCF4 FRET ratio;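 active means inhibition above the mean over all tested compounds plus 3 SD, cut at about 21% in these data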;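 further: 0% = DMSO only wells and 100% = clavulanate BLA inhibitor control wells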
PRMT1 FP inh – inhibitors of human PRMT1; recombinant PRMT1, activity-based probe fluorescence polarization; inhibition, % at 2.79 µM; 370,000 compounds, 1.3% hits; AID 652257;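 active means inhibition above about 21% made by adding two undisclosed values, limit read from the data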
Target sequence (Q99873 whole entry, looked up): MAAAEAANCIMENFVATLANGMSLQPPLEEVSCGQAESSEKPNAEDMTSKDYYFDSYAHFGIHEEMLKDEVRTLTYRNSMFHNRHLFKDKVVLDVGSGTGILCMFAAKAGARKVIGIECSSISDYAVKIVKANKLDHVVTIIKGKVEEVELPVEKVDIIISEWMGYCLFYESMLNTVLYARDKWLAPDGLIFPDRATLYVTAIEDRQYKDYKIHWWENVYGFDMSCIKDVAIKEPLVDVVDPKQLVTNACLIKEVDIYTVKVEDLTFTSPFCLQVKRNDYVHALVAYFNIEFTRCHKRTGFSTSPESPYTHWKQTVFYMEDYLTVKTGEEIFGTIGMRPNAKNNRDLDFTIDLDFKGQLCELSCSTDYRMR
ABHD5 PLIN5 PPI – inhibitors of human ABHD5-perilipin-5 interaction; inhibition, % at 4 µM; 360,000 compounds, 0.78% hits; Q00G26+Q8WTS1; AID 602281; Split G. princeps luciferase complementation, luminescence, 4 h;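 active means inhibition above the mean inhibition across every tested compound plus 3 SD, cut at about 22% in these data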;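 further: 0% = DMSO only wells and the 100% control is not disclosed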
Starred values were filed as active, the others as inactive; . = not tested or not shown. Only some compounds are listed: those with a hit (about 2.6% of all), similar ones and a draw of the others.

SMILES	NOD2 RIPK2 PPI	TLR4-MyD88 BLA	Exocytosis inh	TLR9-MyD88 block	PRMT1 FP inh	ABHD5 PLIN5 PPI
Cc1ccc(N(C)c2nc(N)nc(N)c2N=O)cc1	.	.	.	.	173.0*	.
N#CCNC1CC(=O)N(c2ccc(F)cc2)C1=O (configuration not stated)	-3.0	.	-7.9	-3.9	22.2*	4.5
O=[N+]([O-])c1ccccc1S(=O)(=O)N1CCN(Cc2cc3c(cc2O)OCO3)CC1	0.8	-5.9	10.9	2.5	14.8	21.8
O=C(COc1ccccc1C(=O)NCc1ccccc1)Nc1ccc(I)cc1	.	.	.	.	3.1	.
OC(c1ccc(F)c(F)c1)c1nc(-c2ccoc2)cs1 (configuration not stated)	4.2	.	0.4	.	-0.6	20.0
CCC(C)(C)NC(=O)C(c1ccc(C)o1)N(Cc1ccc2c(c1)OCO2)C(=O)c1snc(C(N)=O)c1N (configuration not stated)	-1.1	.	11.8	-11.4	-3.5	2.5
Nc1ccc(S(=O)(=O)c2cc(O)c3ccccc3c2O)cc1	-0.2	.	88.3*	-5.0	23.6*	-6.4
Cc1ccccc1-n1c(=O)cc(N2CC(C)OC(C)C2)[nH]c1=O (configuration not stated)	3.2	-2.5	1.2	-4.4	0.7	22.7*
Cc1cc(SCC(=O)c2ccc(O)c(O)c2)nc2ccccc12	6.1	-8.5	48.8	-9.7	23.6*	-11.0
COc1cc(Cl)c(C)cc1NC(=O)CSCC#N	0.9	-7.5	23.4	7.2	0.3	-0.4
Nc1[nH]c(C(=O)c2ccccc2)c(-c2cccnc2)c1C(=O)c1ccccc1	.	.	.	.	5.6	.
O=C1CC(NCC2CCCO2)C(=O)N1c1ccc(F)cc1 (configuration not stated)	-6.1	9.9	1.5	-2.7	9.6	6.5
COc1ccc(OCC(O)CN(CCO)CC(O)Cn2ccc3ccccc32)cc1 (configuration not stated)	-9.5	-16.1	22.1	-13.0	1.3	20.1
Cc1ccc(CNC(=O)c2cn(C)c(=O)c3c2c2ccccc2n3C)o1	5.8	5.3	3.2	8.6	22.4*	6.5
Cc1[nH]nc(N=CC2=C(O)CC(c3ccco3)CC2=O)c1-c1ccc(Cl)cc1 (configuration not stated)	-1.2	0.8	98.5*	-2.4	1.7	-4.7
COC(=O)c1cc2c(c3c4ccccc4n(S(=O)(=O)c4ccccc4)c13)C(=O)N(Cc1ccc(C(F)(F)F)cc1)C2	.	.	.	.	-0.3	.
COC(=O)c1cn(C(=O)c2cc(C)cc(C)c2)c2ccccc12	-1.4	5.6	1.0	-7.1	0.9	4.7
CN1C(=O)c2cccc3c(S(=O)(=O)NCc4ccco4)ccc1c23	-1.4	8.8	-1.2	3.6	21.7*	7.3
O=C(NCCc1ccccc1)OCc1cn(-c2c(F)cccc2F)nn1	.	.	.	.	-4.1	.
CCN(CC(=O)Nc1ccc(NC(C)=O)cc1)C(=O)/C=C/c1ccc(C)o1	2.4	.	-3.6	-3.8	23.6*	8.2
C[C@H](O)[C@@H]1C(=O)N2CCc3c([nH]c4c(-c5ccccc5)cccc34)[C@@H]2C[C@@H]1N(C)C(=S)Nc1ccc(C#N)cc1	.	.	.	.	-2.3	.
O=C1C2C3C=CC(O3)C2C(=O)N1CC(O)c1ccccc1 (configuration not stated)	-7.0	-4.1	63.1*	-8.1	17.6	6.0
C#CCOCCOCCOCCNc1nc(N2CCN(C(=O)CCCCCCCCCCNC(=O)[C@@H](CCC(=O)O)n3cc(CCCCCN)nn3)CC2)nc(N2CCN(C(=O)CCCCCCCCCCNC(=O)[C@H]([C@@H](C)CC)n3cc(CCCCCN)nn3)CC2)n1	-0.9	.	17.0	5.2	.	51.2*
O=C1c2cccc3c(N4CCCCC4)ccc(c23)C(=O)N1c1ccc(Cl)cn1	.	27.5*	.	.	.	.
CC(C)S(=O)(=O)N[C@@H]1c2cc3c(cc2[C@H](c2ccccc2)[C@H]1C)OCO3	.	.	.	.	4.7	.
SMILES	NOD2 RIPK2 PPI	TLR4-MyD88 BLA	Exocytosis inh	TLR9-MyD88 block	PRMT1 FP inh	ABHD5 PLIN5 PPI
CC1CCCC(C(=O)O)N1C(=O)CCS (configuration not stated)	-7.1	17.6	-1.9	5.8	24.7*	-5.4
CC(C)c1nnc(NC(=O)c2cccc(NC(=O)C(F)(F)F)c2)s1	-1.6	7.0	0.4	-6.5	21.9*	1.5
CCOC(Cn1cc([N+](=O)[O-])c(=O)[nH]c1=O)OCC	-12.9	.	3.5	1.3	-4.2	-0.4
COc1ccc2c(c1)-c1nc(/N=C/c3c(O)ccc4ccccc34)sc1CC2	-2.3	11.8	4.3	2.1	21.2*	-5.3
O=C(C1=C(O)C(=O)N(c2ncccn2)C1c1cccc(Cl)c1)c1ccco1 (configuration not stated)	-0.6	-2.2	2.0	10.2	7.5	0.4
COc1ccc(Cc2c(-c3ccccc3)nc3ccc(Cl)cn23)c(C)c1	4.6	.	-1.1	.	-2.2	-6.7
CCC(=O)N/N=C/c1ccc(-c2ccc([N+](=O)[O-])cc2)o1	-2.1	-2.0	1.8	3.5	0.3	3.5
CCCCS(=O)(=O)N1CCCc2nc(-c3ccccc3)ccc21	.	.	.	.	-2.2	.
CN(C)CCCNC(=O)C[C@H]1C[C@H](C(=O)N2CCCCC2)[C@@]2(CCc3ccccc3)c3[nH]c4cc(-c5ccco5)ccc4c3CCN2C1=O	1.6	.	12.0	-5.3	-1.4	22.1*
COc1ccccc1OC(=O)CCc1nc2ccccc2s1	-0.5	-10.6	-3.4	3.7	22.4*	-6.6
CCOC(=O)c1c(NC(=S)Nc2ccccc2)sc2c1CC(C)(C)SC2	2.2	-19.8	0.7	-0.2	0.5	-5.8
CCn1c(SCC(=O)Nc2sc3c(c2C(N)=O)CCC(C)C3)nnc1-c1ccco1 (configuration not stated)	-7.4	10.0	-1.9	5.8	22.5*	-1.0
CC(C)(C)NC(=O)c1ccccc1-c1nc2ccccc2s1	-5.0	.	-3.0	-4.9	23.7*	-5.3
O=C1N[C@@H](Cc2ccccc2)COC(=O)[C@H](Cc2ccc(F)cc2)CC/C=C/C[C@@H]1CC(=O)N(CCO)Cc1ccccc1	-4.7	.	58.0*	-3.1	-2.5	0.8
COc1ccc(Cl)cc1Nc1nc(C)nc2c1nnn2Cc1ccccc1	-4.4	.	-4.1	3.6	-1.3	-4.4
Cc1ccc2c(c1)-c1ccccc1S(=O)(=O)N2	2.7	-9.8	2.6	4.3	-0.5	-0.4
CCOC(=O)c1ccc(NC(=O)NC2CC3CCC(C2)N3Cc2nnnn2Cc2ccco2)cc1 (configuration not stated)	-19.5	-0.5	-1.3	-0.3	23.3*	4.5
CCOC(=O)Cn1c(-c2ccccc2)cc(SC)c(C#N)c1=O	-2.6	.	61.3*	0.6	1.4	3.1
CCOc1ccc(-c2nnc(NC(=O)C3CCCC3)o2)cc1	-8.5	.	-21.0	5.9	15.4	-1.5
